Assay outcomes deposited in PubChem by National Center for Advancing Translational Sciences (NCATS).
Hits are enriched below; roughly 11% of the tested compounds scored in any of these assays.
FBPA coupling cs: qHTS Assay for Inhibitors of Fructose-1,6-bisphosphate Aldolase from Giardia Lamblia: Coupling assay counterscreen | coupling enzyme system counterscreen, AmpLite Red fluorescence | activity change, negative = inhibition, % at 58.2 µM, hits read low | hit rate 0.67% among 290,000 | AID 2472, 2010; in the data active means activity change below about -30%
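Compounds tested against the coupling enzymes alone at 57.5 uM final; readout was AmpLite Red fluorescence (525/598 nm) after 20 min at RT.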
G9a inh: qHTS Assay for Inhibitors of Histone Lysine Methyltransferase G9a; Histone-lysine N-methyltransferase EHMT2 (Homo sapiens), Q96KQ7; G9a H3K9 monomethylation, AlphaScreen, 2 h; Potency, µM (series often up to 102 µM), inactives show top-dose activity, negative = inhibition, actives largely listed as inhibitors; hit rate 8.8% among 350,000; AID 504332, 2011; further: potency means the concentration at half of the fitted maximal effect; nearly all actives have a fitted effect of over 75% in size
Target sequence (Q96KQ7 913-1193 limits assumed): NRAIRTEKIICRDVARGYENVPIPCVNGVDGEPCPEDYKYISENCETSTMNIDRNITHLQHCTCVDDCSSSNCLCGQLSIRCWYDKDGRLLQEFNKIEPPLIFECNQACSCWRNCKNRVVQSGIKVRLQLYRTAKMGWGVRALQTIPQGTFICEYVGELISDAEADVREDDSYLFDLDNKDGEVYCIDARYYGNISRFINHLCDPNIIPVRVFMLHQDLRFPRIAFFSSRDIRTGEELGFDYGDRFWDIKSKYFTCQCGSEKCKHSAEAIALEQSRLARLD
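Compounds were preincubated with 20 nM G9a for 15 min, after which biotinylated H3K9 peptide (500 nM) and SAM (20 uM) started a 2 h room-temperature reaction. Monomethylated product was quantified by antibody-based AlphaScreen chemiluminescence.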
Tau ThT inhib: qHTS for Inhibitors of Tau Fibril Formation, Thioflavin T Binding; hit rate 2.1% among 270,000; recombinant tau K18 P301L, heparin-induced fibrillization, ThT fluorescence; Microtubule-associated protein tau (Homo sapiens), P10636; Potency, µM (series often up to 57.4 µM), for inactives: at the top dose activity, negative = inhibition, usual class: inhibitors; AID 1460, 2008; further: potency means the concentration at half of the fitted maximal effect; nearly all actives have a fitted effect of over 55% in size
Target sequence (P10636 561-689 P618L limits assumed): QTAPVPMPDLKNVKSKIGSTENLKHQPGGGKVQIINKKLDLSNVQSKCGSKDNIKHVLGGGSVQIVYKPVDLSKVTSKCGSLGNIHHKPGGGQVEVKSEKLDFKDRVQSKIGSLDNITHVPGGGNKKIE
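Fibril formation assay: tau K18 P301L at 15 uM with trace Alexa 594 label, heparin inducer 20 uM, pH 7 sodium acetate buffer, 37 C for 6 hr; endpoint ThT signal.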
Tau fluor counter: Counterscreen qHTS for Inhibitors of Tau Fibril Formation, Fluorescence Polarization. hit rate 0.93% among 280,000. Potency, µM (series often up to 57.7 µM), for the others: top-dose activity change, negative = decrease. tau K18 P301L (four-repeat tau fragment) Alexa594 fluorescence, heparin fibrillization; further: potency means the concentration at half of the fitted maximal effect; nearly all actives have a fitted effect of over 55% in size
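Human K18 P301L tau (15 uM unlabeled plus 0.24 uM Alexa 594-labeled, final) in 100 mM sodium acetate pH 7 was mixed with compound and 20 uM heparin and incubated 6 hr at 37 C.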
Tau fibril FP: qHTS for Inhibitors of Tau Fibril Formation, Fluorescence Polarization; Microtubule-associated protein tau (Homo sapiens), P10636; K18 P301L tau heparin fibrillization, Alexa594 FP, 6 h; Potency, µM (doses to about 57.7 µM), without a hit: at the top dose activity, negative = inhibition, actives largely listed as inhibitors; hit rate 0.39% among 280,000; further: potency means the concentration at half of the fitted maximal effect; nearly all actives have a fitted effect of over 55% in size
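Recombinant K18 P301L […], labeled with Alexa 594 at 0.24 uM over 15 uM unlabeled; heparin inducer 20 uM final; 37 C, 6 hr; FP endpoint.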
Sfp inh: qHTS Assay for Inhibitors of Bacillus subtilis Sfp phosphopantetheinyl transferase (PPTase); 4'-phosphopantetheinyl transferase ffp (Bacillus subtilis), Q9F4F7; Biochemical Sfp PPTase activity, qHTS; Potency, µM, without a hit: largest response in the series, negative = inhibition, actives largely listed as inhibitors; hit rate 3.5% among 310,000; AID 1490, 2009;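 further: the enzyme is Sfp with the accession as filed and its product quenches rhodamine fluorescence; potency means the concentration at half of the fitted maximal effect; 0% = enzyme reaction without inhibitor and -100% = no enzyme wells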
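Compounds were incubated with enzyme (final 15 nM) for 15 min at room temperature before substrate addition started the reaction. Fluorescence at 525 nm excitation, 598 nm emission was recorded immediately and after 30 minutes.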
Starred values were filed as active, the others as inactive; ? = inconclusive; / = no result given; [ ] = dose if it differs, or a comment. Unless noted, the call rests on the fitted dose curve; in most records, active means well fitted curve in the direction sought with a large enough effect; inconclusive means small, poorly fitted or top-dose-only effect, or another doubt; inactive means no such curve, though single readings can be large; an effect the other way counts as inactive or inconclusive. Unless noted, on the % scale 0 is the no-effect control and ±100 the full control effect.

SMILES | FBPA coupling cs | G9a inh | Tau ThT inhib | Tau fluor counter | Tau fibril FP | Sfp inh
C=CCc1ccc(O)c(-c2ccc(O)c(CC=C)c2)c1 | -2 | 16%[12.7 µM] | -13% | ? | 14% | -10%
C/C(=N\OCC(=O)OC(C)C(=O)Nc1ccc(C(N)=O)cc1)c1ccc2c(c1)OCO2 (centres undefined) | 2 | / | / | / | / | -1%
O=P(O)(O)c1ccccc1OCCOCCOc1ccccc1P(=O)(O)O | 5 | ? | 2% | 1% | -7% | -14%
CS(=O)(=O)c1ccc(C(=O)OCC(=O)NC(=O)C2CCCCC2)cc1[N+](=O)[O-] | -3 | -30% | ? | ? | 4% | 25µM*
O=C(Oc1cccc(C(=S)N2CCOCC2)c1)c1cccc([N+](=O)[O-])c1 | -22 | 45µM* | ? | ? | 2% | -22%
CCCCC(=O)Nc1nc(C)c(-c2csc(Nc3cc(Cl)ccc3OC)n2)s1 | 0 | ? | ? | ? | -4% | ?
CCS(=O)(=O)C1=NN2C(=N)/C(=C\c3ccc(OCCOc4cccc(OC)c4)c(OC)c3)C(=O)N=C2S1 | 6 | 56µM* | / | / | / | -29%
CCCCn1c(=O)c2oc3ccccc3c2n(Cc2ccccc2C)c1=O | / | 9%[59 µM] | 9% | 5% | -2% | /
Cc1ccc(-n2c(CSc3nc(C)cc(C)n3)n[nH]c2=S)cc1 | 9 | 4µM* | -3% | -4% | 1% | 2%
Cc1cc(C)c(NC(=O)CSc2nc(=O)n(Cc3ccco3)c3c2CCC3)c(C)c1 | / | -5%[59 µM] | -6% | -3% | 1% | /
COc1ccccc1N=C(C)C1=C(O)CC(c2ccccc2)CC1=O (centres undefined) | 6 | 50µM* | 0% | 0% | -2% | 14%
S=C(c1ccc(N2CCOCC2)cc1)N1CCCCC1 | 1 | -5%[59 µM] | -4% | -2% | -5% | 22%
COc1ccc(CCN(C)C2CCCN(C(=O)c3sccc3C)C2)cc1OC (centres undefined) | -2 | -6% | / | / | / | 12%
O=C(CCNC(=O)c1ccccc1Cl)NCC(c1ccc(F)cc1)N1CCOCC1 (centres undefined) | / | -15% | / | / | / | /
COc1cccc(C2CC(c3ccc(Br)cc3)=NN2C(=O)c2ccncc2)c1OC (centres undefined) | 5 | 36%[59 µM] | -18% | -12% | -8% | -16%
CCCNC(=S)N(Cc1ccccc1)Cc1nc2ccccc2c(=O)[nH]1 | 0 | 7.1µM* | -11% | -25% | 3% | -1%
O=C(c1ccco1)N1CCN(Cc2cc(=O)c(OCc3ccc([N+](=O)[O-])cc3)co2)CC1 | / | 0% | / | / | / | /
O=C(CSCc1cnn(-c2ccccc2)c1-n1cccc1)NCc1cccc(Cl)c1 | / | -45%[59 µM] | -6% | -27% | -4% | /
O=[N+]([O-])c1ccc(N2CCCCC2)cc1 | 3 | 11% | 8.9µM* | -19% | -8% | 7%
O=C1NC(=O)/C(=C\c2ccc(N3CCOCC3)o2)N1 | -5 | 25µM* | ? | ? | ? | 18µM*
COc1ccc(NC(=O)c2noc3c2CSc2ccccc2-3)cc1Cl | / | -34%[59 µM] | 3% | -9% | -7% | /
COc1ccccc1N1CCN(C2CCN(S(=O)(=O)c3ccc4ccccc4c3)CC2)CC1 | -2 | 45µM* | -16% | -25% | 7% | 1%
Cc1ccc(-c2n[nH]c(=S)n2/N=C/c2c(C)[nH]n(-c3ccccc3)c2=O)cc1 | -1 | 1.3µM* | ? | -19% | 1% | 50µM*
C=C(C)C(=O)Nc1cccc(C2=NOC3(C2)C[C@@H](C(N)=O)N(C(=O)/C=C/C=C/C)C3)c1 (some centres undefined) | 4 | ? | -3% | 9% | -3% | 32µM*
CCOC(=O)C1CCN(C(=O)Nc2ccc3nc(-c4ccco4)c(-c4ccco4)nc3c2)CC1 | -45* | 1.6µM* | 3.2µM* | ? | ? | 14µM*
SMILES | FBPA coupling cs | G9a inh | Tau ThT inhib | Tau fluor counter | Tau fibril FP | Sfp inh
O=C(NCc1ccc2[nH]c3c(c2c1)CCCC3)c1ccc(S(=O)(=O)N2CCCC2)cc1 | -4 | 45µM* | 3% | ? | ? | 7%
CC1CCN(CCCNC(=O)c2cn(C)c3ccc(S(=O)(=O)N(C)C4CCCCC4)cc3c2=O)CC1 | / | 16%[59 µM] | -11% | -19% | -5% | /
CCOC(=O)c1cccc(NC(=O)c2cc3cc4ccc(C)cc4nc3s2)c1 | / | 13µM* | -15% | -16% | ? | /
Cc1ccc(-n2c(=O)c3c4c(sc3n(CC(=O)Nc3cccc(Cl)c3)c2=O)CCCCC4)cc1C | / | -32%[59 µM] | 11% | -4% | ? | /
O=C(CC(c1ccccc1)c1ccco1)Nc1nccs1 (centres undefined) | 1 | 50µM* | ? | -25% | -4% | -21%
CC(=O)c1cccc(NS(=O)(=O)c2ccc(N/C=C\C(=O)c3ccc(F)cc3)cc2)c1 | / | ? | 1% | ? | ? | 2%
COc1ccc(NC(=O)Nc2ccc3c(c2)N(C)C(=O)CS3)cc1Cl | 0 | 13%[59 µM] | ? | 6.3µM*[quencher] | ? | -9%
Cc1cc(NC(=O)c2ccc(Cn3nc(C)c(Br)c3C)o2)no1 | 1 | -10%[59 µM] | -1% | -5% | -5% | 10%
CCCCN(C(=O)c1ccc(S(=O)(=O)N(C)C)cc1)c1nc2ccccc2s1 | -3 | 21%[59 µM] | -1% | -9% | -6% | 8%
NC(=O)c1ccc(SCC(=O)OCC(=O)NCC2CCCCC2)c([N+](=O)[O-])c1 | / | 45µM* | / | / | / | /
CN(O)/C=c1/ccc2c(n1)C(=O)C=CC=2 | -9 | 10µM* | ? | -11% | -7% | -9%
O=C1NC(=O)/C(=C/c2ccc(N3CCOCC3)o2)N1 | -30 | / | ? | -18% | -14% | 32µM*
CC(=O)c1ccc(OCC(O)CN2CCN(CC(O)COc3ccc(C(C)=O)cc3)CC2)cc1 (centres undefined) | 3 | -1%[59 µM] | ? | 2% | 5% | 10%
CSC1=C(C#N)C(CC(C)C)C(C(C)=O)=C(C)N1 (centres undefined) | 0 | 50µM* | -7% | -5% | -3% | 9%
O=C(N/N=C/c1cccc(OC(=O)c2ccc3c(c2)OCO3)c1)c1cncc(Br)c1 | -1 | -4%[59 µM] | ? | ? | ? | ?
CCCCn1c(N)c(N(CCOC)C(=O)C2CC(=O)N(c3ccc(CC)cc3)C2)c(=O)[nH]c1=O (centres undefined) | / | -6%[12.7 µM] | / | / | / | /
